Results on 19 compounds are retold here after PubChem BioAssay (NCI).

The nature of experiment [1]: NCI Yeast Anticancer Drug Screen. Data for the rad50 strain (AID 155).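 Note: 0% = growth of vehicle-only cultures of the same strain.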 To be noted: S. cerevisiae rad50 strain growth inhibition, stronger effect = higher value; at 50.0 µM unless noted. In short, it runs like this: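 Cells are treated with compound, grown, and their growth is then scored against vehicle-only cultures of the same repair-deficient yeast strain.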
Experiment [2] can be described thus: NCI Yeast Anticancer Drug Screen. Data for the mec2-1 strain (AID 157). To be noted: S. cerevisiae mec2-1 strain, stronger effect = higher value; at 50.0 µM unless noted. The procedure, abridged: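 mec2-1 yeast strain, carrying an alteration in DNA damage repair or cell cycle control, was exposed to compounds; growth inhibition was measured relative to vehicle-treated controls.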

The nature of experiment [3]: NCI Yeast Anticancer Drug Screen. Data for the sgs1 mgt1 strain (AID 161).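 Note: 0% = growth of cultures given vehicle only.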 Particulars: S. cerevisiae sgs1 mgt1 strain, stronger effect = higher value; at 50.0 µM unless noted. In short, it runs like this: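 This yeast growth screen uses a strain with defined DNA-repair lesions; compound-treated growth is compared with vehicle-treated growth.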
Experiment [4] can be described thus: NCI Yeast Anticancer Drug Screen. Data for the cln2 rad14 strain (AID 165).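 Note: 0% = growth equal to vehicle treated cultures.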 Particulars: S. cerevisiae cln2 rad14 strain, stronger effect = higher value; at 50.0 µM unless noted. In short, it runs like this: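 Yeast carrying cln2 and rad14 alterations (cell cycle control and DNA damage repair) were exposed to compounds. Growth inhibition was measured against vehicle-treated controls.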

Experiment [5] in a line: NCI Yeast Anticancer Drug Screen. Data for the bub3 strain (AID 167). Particulars: S. cerevisiae bub3 mutant strain, stronger effect = higher value; at 50.0 µM unless noted. The procedure, abridged:
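Part of a panel of yeast mutants defective in DNA damage repair or cell cycle regulation. Each strain is grown with compound, and inhibition is calculated relative to solvent-treated cultures.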

Experiment [6] can be described thus: NCI Yeast Anticancer Drug Screen. Data for the mlh1 rad18 strain (AID 175). Particulars: S. cerevisiae mlh1 rad18 strain growth inhibition, stronger effect = higher value; at 50.0 µM unless noted. The procedure, abridged:
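Growth inhibition of the yeast strain was measured after compound exposure and expressed relative to vehicle-treated controls. The strain carries defined defects in DNA damage repair.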

Where “and” joins values, the source holds several entries; their conditions need not be identical. Equal values may be shown once. Compounds without any hit were thinned out: in the full panel of roughly 79,000, 15% have a hit. Unmarked numbers belong to inactive results. Calls of active or inactive are those of the source. Cut-off read from the data, not from the text of the source: active = growth inhibition above about 70%; inactive = the rest.

For `Oc1[nH]c2ccccc2c1N=NC(=S)Nc1ccccc1`, the growth inhibition in experiment [1] was 12.6%; in experiment [2], 2.5%; in experiment [3] it was -2.3%; in experiment [4], -13.1%; in experiment [5] it was -11.4%; in experiment [6] it was -4.75%.
As to `OCC1=CC(O)C2C=COC(OC3OC(CO)C(O)C(O)C3O)C12` (centres undefined), the growth inhibition in experiment [1] was -15.9%; in experiment [2] it was -24.6%; in experiment [3], -19.1%; in experiment [4] it was -6.45%; in experiment [5], -32%; in experiment [6], -31.1%.
With `C=Nc1ccc(Nc2ccccc2)cc1`, the growth inhibition was 5.7% in experiment [1]; -5.2% in experiment [2]; -2.4% in experiment [3]; -3.25% in experiment [4]; -1.6% in experiment [5]; 3.3% in experiment [6].
Turning to `O=C1OC2(CCCCC2)OC1c1ccccc1` (centres undefined), the growth inhibition in experiment [1] was 23.4%; in experiment [2], 4.2%; in experiment [3], 11.9%; in experiment [4], 10.5%; in experiment [5] it was 16.2%; in experiment [6], 33.5%.
`N#CC(C(=O)CCC(=O)NCCc1ccccc1)c1nc2ccccc2s1` (centres undefined): the growth inhibition was -11.9% in experiment [1]; -6.05% in experiment [2]; -10.8% in experiment [3]; -10.1% in experiment [4]; 4.8% in experiment [5]; 4.55% in experiment [6].
`ClC1=C(Cl)C(Cl)(Cl)c2c3c(c4c(c21)C(Cl)(Cl)C(Cl)=C4Cl)C(Cl)(Cl)C(Cl)=C3Cl`: the growth inhibition was -0.6% in experiment [1]; 17.1% in experiment [2]; 5.15% in experiment [3]; -53.8% in experiment [4]; 9.1% in experiment [5]; 7.45% in experiment [6].
As to `CCOc1ccc(C(=O)C[N+]2(CCc3ccccc3)CCOCC2)cc1`, the growth inhibition in experiment [1] was -12.9%; in experiment [2], 6.3%; in experiment [3], 11.6%; in experiment [4], 6.2%; in experiment [5] it was -0.7%; in experiment [6], 41%.
For `Cc1nc2cccc3ccc4c5ccccc5cc1c4c32`, the growth inhibition in experiment [1] is 70% (active); in experiment [2], 15.2%; in experiment [3] it was -25%; in experiment [4], 0.9%; in experiment [5] it was 21.6%; in experiment [6] it was 49.3%.
Take `CCCCCCCCCC(=O)Oc1cccc2c1CC(C[Se]c1ccccc1)C(=O)O2` (centres undefined): the growth inhibition in experiment [1] was 2.1%; in experiment [2], -0.3%; in experiment [3], -0.85%; in experiment [4], -3.05%; in experiment [5], -2.05%; in experiment [6], 5.7%.
Take `COc1ccc(N/C=C/C2=[N+](C)c3ccccc3C2(C)C)c(OC)c1`: the growth inhibition in experiment [1] was 1.85% and -24.3%; in experiment [2] it was -17.2% and -19.6%; in experiment [3], -8.5% and -20.9%; in experiment [4] it was 0.45% and -58.4%; in experiment [5] it was -5.55% and -2.4%; in experiment [6], 5.5% and -7.05%.
Turning to `CCOc1ccc(N=Nc2c(O)n(-c3ccc(Cl)cc3)c(=S)n(-c3ccccc3)c2=O)cc1`, the growth inhibition in experiment [1] was -15.2%; in experiment [2], 2.5%; in experiment [3], 7.85%; in experiment [4] it was -0.15%; in experiment [5] it was 32.5%; in experiment [6], 26.4%.
As for `O=C1CCCc2ccc3c(c21)CC1(Cc2cc4c(cc2C1)CCCC4)C3`, the growth inhibition in experiment [1] is -22.6%; in experiment [2], 9.15%; in experiment [3], 34%; in experiment [4], -13.9%; in experiment [5] it was 32.4%; in experiment [6] it was -2.7%.
For `Cc1c2c(c(C)c3c1C(=O)c1cc4c(cc1C3=O)OCO4)OC(C)(C)O2`, the growth inhibition in experiment [1] was 14.3%; in experiment [2], 0.35%; in experiment [3], 21.4%; in experiment [4], 8.95%; in experiment [5] it was 11.6%; in experiment [6], 23.1%.
Take `COC(=O)CCc1ccco1`: the growth inhibition in experiment [1] is 10.6%; in experiment [2], -10%; in experiment [3], 3.4%; in experiment [4] it was 2.5%; in experiment [5] it was 6.95%; in experiment [6], 12.7%.
With `Nc1ccc(Cc2cc([N+](=O)[O-])cc([N+](=O)[O-])c2)cc1`, the growth inhibition in experiment [1] is 3.15%; in experiment [2] it was -1.75%; in experiment [3], 11.4%; in experiment [4], -42%; in experiment [5] it was 15.3%; in experiment [6], -29.8%.
On to `O=C(C#Cc1ccccc1)Nc1ccccc1CC(c1c[nH]c2ccccc12)c1c[nH]c2ccccc12`, for which the growth inhibition in experiment [1] is 0.75%; in experiment [2], -2.25%; in experiment [3], 1.55%; in experiment [4], 5.4%; in experiment [5], 8.85%; in experiment [6], -7.65%.
With `COc1ccc(C2=Nc3c(nc(OC)[nH]c3=O)NC(c3ccccc3)C2)cc1` (centres undefined), the growth inhibition in experiment [1] is 12.3%; in experiment [2], 10.2%; in experiment [3], -10.5%; in experiment [4], 7.55%; in experiment [5], -8.95%; in experiment [6], -21.8%.
Consider `CC(C)COC(=O)/C=C/c1ccccc1`, for which the growth inhibition in experiment [1] is 19.8%; in experiment [2], 16.6%; in experiment [3], 20.6%; in experiment [4] it was 7.3%; in experiment [5] it was 2.9%; in experiment [6] it was 11.6%.
For the compound `CCN(CC)C(=O)c1c(Cl)cc(N(CC)CC)oc1=O`, the growth inhibition was -21.7% in experiment [1]; -11.8% in experiment [2]; -42% in experiment [3]; -23.5% in experiment [4]; -41.1% in experiment [5]; -54.5% in experiment [6].
